# Values joined by “and” are separate entries in the source; they are usually repeats but may differ in a detail not shown here. Equal entries are not always repeated.
# Columns and labels:
# Assay type in all cases: functional
# [1] = biological target: Solute carrier family 2, facilitated glucose transporter member 1 (Homo sapiens) (UniProt P11166); experiment: ST_JUDE_LEISH: Cytotoxicity at 2uM final concentration against transgenic Leishmania Mexicana promastigotes LmGLUT1 that are glucose transport deficient and complemented with the human glucose transporter GLUT1. Activity is measured by DNA content using SYBR green in vitro
# Sequence of Solute carrier family 2, facilitated glucose transporter member 1 (Homo sapiens) (P11166 whole entry): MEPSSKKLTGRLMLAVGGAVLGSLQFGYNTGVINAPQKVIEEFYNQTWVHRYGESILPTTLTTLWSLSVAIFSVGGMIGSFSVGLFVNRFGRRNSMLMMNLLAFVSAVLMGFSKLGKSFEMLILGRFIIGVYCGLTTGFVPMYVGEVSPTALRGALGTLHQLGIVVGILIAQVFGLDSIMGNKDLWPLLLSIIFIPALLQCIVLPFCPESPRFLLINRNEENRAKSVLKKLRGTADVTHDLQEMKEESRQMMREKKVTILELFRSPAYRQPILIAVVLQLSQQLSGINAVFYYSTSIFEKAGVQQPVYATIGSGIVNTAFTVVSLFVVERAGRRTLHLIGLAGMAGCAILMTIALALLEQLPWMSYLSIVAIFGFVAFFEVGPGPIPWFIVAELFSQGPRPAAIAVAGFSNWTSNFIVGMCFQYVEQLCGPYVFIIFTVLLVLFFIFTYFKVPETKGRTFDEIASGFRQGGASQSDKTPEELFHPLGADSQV
# [2] = biological target: Hexose transporter 1 (Plasmodium falciparum) (UniProt O97467); experiment: ST_JUDE_LEISH: Cytotoxicity at 2uM final concentration against transgenic Leishmania Mexicana promastigotes LmPfHT that are glucose transport deficient and complemented with the Plasmodium falciparum hexose transporter. Activity is measured by DNA content using SYBR green in vitro
# [3] = biological target: Glucose transporter (Leishmania mexicana) (UniProt O61059); experiment: ST_JUDE_LEISH: Cytotoxicity at 2uM final concentration against transgenic Leishmania Mexicana promastigotes LmGT2 that are glucose transport deficient and complemented with the L. Mexicana glucose transporter 2. Activity is measured by DNA content using SYBR green in vitro
smiles,measurement,setting,value
CC[C@H]1CN2CC[C@H]1C[C@H]2[C@H](O)c1cc(-c2ccc3ccccc3c2)nc2ccc(OC)cc12,inhibition,[1],10%
same,inhibition,[2],4.9%
same,inhibition,[3],3.26%
CCCCCC(C)C(C)c1cc(O)c2c(c1)OC1(C(C)C)CC(O)C(C)C2C1 (centres undefined),inhibition,[1],5.93%
same,inhibition,[2],5.5%
same,inhibition,[3],6.4%
O=C(/C=C/c1ccc(Cl)c(Cl)c1)NC1CCC(N2CCC(c3c[nH]c4ccccc34)CC2)CC1 (centres undefined),inhibition,[1],26%
same,inhibition,[2],6.98%
same,inhibition,[3],4.41%
Cc1ccccc1C1=CCN(CCCN2c3ccccc3Sc3ccc(Cl)cc32)CC1,inhibition,[1],6.62%
same,inhibition,[2],5.58%
same,inhibition,[3],1.49%
O=[N+]([O-])c1ccc(Oc2c(Cl)cc(S(=O)(=O)N3CCC(CN4CCC(c5c[nH]c6ccccc56)CC4)CC3)cc2Cl)c(Cl)c1,inhibition,[1],1.89%
same,inhibition,[2],0.25%
same,inhibition,[3],3.15%
CC[C@H]1CN2CC[C@@H]1C[C@H]2[C@H](O)c1cc(N2CCOCC2)nc2ccc(OC)cc12,inhibition,[1],-1.11%
same,inhibition,[2],-1.44%
same,inhibition,[3],-2.42%
COC(=O)c1ccc(CC(C)NCC(O)c2ccccc2Cl)cc1 (centres undefined),inhibition,[1],0.96%
same,inhibition,[2],0.22%
same,inhibition,[3],1.21%
OC1(CNCc2ccccc2)CCN(CCc2c[nH]c3ccc(F)cc23)CC1,inhibition,[1],4.9%
same,inhibition,[2],8.31%
same,inhibition,[3],5.83%
C[C@H](Cc1ccc(OCCCCCCOc2ccccc2)cc1)NC[C@H](O)c1cccc(Cl)c1,inhibition,[1],-0.31%
same,inhibition,[2],-0.04%
same,inhibition,[3],-0.25%
CN(C)CCc1c[nH]c2ccc(C(=O)Nc3ccc(-c4ccncc4)cc3)cc12,inhibition,[1],0.58%
same,inhibition,[2],0.83%
same,inhibition,[3],0.61%
Cc1[nH]c2ccccc2c1C1=CCN(CCCCC2(C)C(=O)Nc3ccccc32)CC1 (centres undefined),inhibition,[1],2.98%
same,inhibition,[2],2.07%
same,inhibition,[3],-0.37%
CCCN(CCC)CCOC(=O)C(OCC)(c1ccccc1)c1ccccc1,inhibition,[1],1.8%
same,inhibition,[2],0.63%
same,inhibition,[3],-0.33%
CCCCCCCc1cc(=O)c2ccccc2[nH]1,inhibition,[1],12.7%
same,inhibition,[2],3.61%
same,inhibition,[3],1.21%
CC(C)/C(=C(/F)CN1C(=O)C(NC(=O)c2cc3ccccc3[nH]2)C(=O)N(c2ccccc2)c2ccccc21)c1ccccc1 (centres undefined),inhibition,[1],-0.35%
same,inhibition,[2],-0.22%
same,inhibition,[3],-1.01%
O=C(Nc1ccccc1OC(F)(F)F)NC1CCC(CN2CCC(c3c[nH]c4ccccc34)CC2)CC1 (centres undefined),inhibition,[1],2.64% and 17.3%
same,inhibition,[2],3.83% and 26.1%
same,inhibition,[3],0.62% and 10.3%
O=C(Nc1cc(C(F)(F)F)cc(C(F)(F)F)c1)N1CCC(CN2CCC(c3c[nH]c4ccccc34)CC2)CC1,inhibition,[1],2.61%
same,inhibition,[2],3.46%
same,inhibition,[3],1.9%
Fc1ccc2[nH]cc(CCN3CCC(CNCc4ccccc4)CC3)c2c1,inhibition,[1],6.4%
same,inhibition,[2],5.46%
same,inhibition,[3],1.2%
Cc1cc(NC(=O)[C@H](CC(C)C)Nc2ccc(C#N)c3ccccc23)ccc1F,inhibition,[1],0.56%
same,inhibition,[2],2.4%
same,inhibition,[3],-0.16%
Cc1cc2cc(CNCCc3ccccc3Br)ccc2nc1N,inhibition,[1],9.09%
same,inhibition,[2],1.37%
same,inhibition,[3],5.36%
CC(C)CN1CCC(N(C)c2cc(NC(=O)c3cccc(F)c3)ccn2)CC1,inhibition,[1],-1.6%
same,inhibition,[2],0.49%
same,inhibition,[3],0.5%
CC(=O)Nc1ccc(CN2CCC(N(C)c3cc(NC(=O)c4cccs4)ccn3)CC2)cc1,inhibition,[1],-1.53%
same,inhibition,[2],0.83%
same,inhibition,[3],-0.48%
Cc1ccc(CC(C)(C)NCC(O)c2cccc(C(F)(F)F)c2)cc1 (centres undefined),inhibition,[1],2.49%
same,inhibition,[2],2.91%
same,inhibition,[3],3.49%
O=C(/C=C/c1cc(F)cc(C(F)(F)F)c1)N1CCC(CN2CCC(c3c[nH]c4ccccc34)CC2)CC1,inhibition,[1],0.47%
same,inhibition,[2],1.39%
same,inhibition,[3],2.96%
CCCCCc1cc(O)c2c(c1)OC(C)(C)c1ccncc1-2,inhibition,[1],0.55%
same,inhibition,[2],0.66%
same,inhibition,[3],3.5%
Cc1[nH]c2cc(Cl)ccc2c1C1=CCN(CCCCC2(C)C(=O)Nc3ccccc32)CC1 (centres undefined),inhibition,[1],2.01%
same,inhibition,[2],0.91%
same,inhibition,[3],1.15%
COC(=O)c1ccc(CC(C)NCC(O)c2ccc3ccc4ccccc4c3c2)cc1 (centres undefined),inhibition,[1],3.1%
same,inhibition,[2],1.22%
same,inhibition,[3],3.14%
Cn1nc(-c2ccc(S(=O)(=O)N3CCC(CN4CCC(c5c[nH]c6ccccc56)CC4)CC3)s2)cc1C(F)(F)F,inhibition,[1],0.1%
same,inhibition,[2],2.15%
same,inhibition,[3],-1.24%
CN(C)CCCn1cc(C(=O)OC2CC3CCC(C2)N3C)c2cc(-c3ccccc3)ccc21 (centres undefined),inhibition,[1],12.9%
same,inhibition,[2],6.68%
same,inhibition,[3],9.57%
O=C(C=Cc1ccccc1O)N1CCC(CN2CCC(c3c[nH]c4ccccc34)CC2)CC1,inhibition,[1],2.59%
same,inhibition,[2],2.2%
same,inhibition,[3],2.49%
O=C(/C=C/c1ccc(Cl)cc1)NC1CCC(CN2CCC(c3c[nH]c4ccccc34)CC2)CC1 (centres undefined),inhibition,[1],0.07% and -1.03%
same,inhibition,[2],0.24% and -2.23%
same,inhibition,[3],-1.22% and 2.14%
OC(CNC1CCCCCC1)c1ccc(Cl)c(Cl)c1 (centres undefined),inhibition,[1],-0.7%
same,inhibition,[2],0.32%
same,inhibition,[3],-0.87%
CC(C)CCNC(=O)c1cc(C(=O)c2cc(F)ccc2O)cn(CCC(C)C)c1=O,inhibition,[1],3.21%
same,inhibition,[2],2.53%
same,inhibition,[3],6.46%
O=C(/C=C/c1ccc(O)cc1)NC1CCC(CN2CCC(c3c[nH]c4ccccc34)CC2)CC1 (centres undefined),inhibition,[1],-4.73%
same,inhibition,[2],-2.63%
same,inhibition,[3],-0.07%

# Reference: ChEMBL document CHEMBL3433997, “St. Jude Leishmania screening dataset” (2016)
